The subject of assay [1] is DLD1. In words: cell viability (CellTiter-Glo) relative to plate median (fraction of plate median); higher = more viable cells. To be noted: 5 µM; treatment time 24 h; reporter: 7TFP. The procedure, abridged:
(§1)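 Library compounds, at a final 5 µM, stayed on reporter cells for 24 h. The cells were colorectal cancer lines stably transduced with lentiviral TCF/Wnt firefly luciferase reporters, seeded in 384-well plates 24 h before dosing. Firefly luciferase or CellTiterGlo luminescence from parallel plates was normalised to the plate median in webcellHTS2 (additive, no log transformation), and two independent replicates were averaged.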
In general terms: ATP-based viability assays read luminescence as a measure of living cells.

Assay [2] concerns HCT116. Described as above. As to conditions: 5 µM; treatment time 24 h; reporter: TCF4/Wnt. Put shortly:
as §1

The subject of assay [3] is SW480. The description is as above. To be noted: 5 µM; treatment time 24 h; reporter: 7TFP. Put shortly:
as §1

Assay [4] deals with DLD1. The assay is described as follows: TCF/Wnt firefly luciferase reporter signal relative to plate median (fraction of plate median); higher = higher Wnt reporter signal. As to conditions: 5 µM; treatment time 24 h; reporter: 7TFP. The procedure, abridged: as §1
(In a reporter assay the amount or activity of a reporter protein is the signal.)

The subject of assay [5] is SW480. The assay is described as above. To be noted: 5 µM; treatment time 24 h; reporter: 7TFP. Put shortly: as §1

± gives the standard deviation of the averaged measurements.

Take `c1ccc2c(c1)CCCC2C1=NCCN1` (stereo not given): the cell viability in assay [1] amounted to 1.02 ± 0.014; in assay [2] it was 1.125 ± 0.0071; in assay [3] it was 1.07 ± 0.05. The “TCF/Wnt firefly luciferase reporter signal” value in assay [4] was found to be 1.08 ± 0.19; in assay [5], 0.985 ± 0.0014.

With `CCC(C)C(NC)C(=O)O` (stereo not given), the cell viability in assay [1] turned out to be 0.959 ± 0.073; in assay [2], 0.923 ± 0.058; in assay [3] it was 0.946 ± 0.05. Also, the results for the “TCF/Wnt firefly luciferase reporter signal” value in assay [4] and in assay [5] were 1.01 ± 0.22 and 0.947 ± 0.09, respectively.

For the molecule `CC(C)CC1NC(=O)C(NC(=O)c2ncccc2O)C(C)OC(=O)C(c2ccccc2)N(C)C(=O)C(C)NC(=O)C(C(C)C(C)C)N(C)C(=O)CN(C)C(=O)C2CCCN2C1=O` (single isomer, unassigned; isomere) [Neoviridogrisein II (Isomere)], the cell viability in assay [1] is 0.904 ± 0.024; in assay [2], 0.991 ± 0.07; in assay [3] it was 1.02 ± 0.03. Also, the “TCF/Wnt firefly luciferase reporter signal” value in assay [4] was 0.918 ± 0.1; in assay [5], 0.937 ± 0.02.

Turning to `CC[C@H](C)C(=O)O[C@H]1C[C@@H](C)C=C2C=C[C@H](C)[C@H](CC[C@@H]3C[C@@H](O)CC(=O)O3)[C@H]21` [Mevinolin, Lovastatin], the cell viability in assay [1] amounted to 0.966 ± 0.1; in assay [2], 0.931 ± 0.048; in assay [3], 0.942 ± 0.017. Moreover, the “TCF/Wnt firefly luciferase reporter signal” value was 0.836 ± 0.26 in assay [4] and 0.943 ± 0.029 in assay [5].

Regarding `COc1ccc(-c2coc3cc(O)ccc3c2=O)cc1`, the cell viability in assay [1] came to 1.01 ± 0.071; in assay [2], 1.01 ± 0.15; in assay [3] it was 0.9355 ± 0.00071. The “TCF/Wnt firefly luciferase reporter signal” value in assay [4] worked out at 0.998 ± 0.046; in assay [5], 0.972 ± 0.069.

Regarding `CN(C)C(=O)Nc1ccc(Cl)c(Cl)c1`, the cell viability is 0.959 ± 0.035 in assay [1], 0.989 ± 0.016 in assay [2] and 0.966 ± 0.042 in assay [3]. Also, the results for the “TCF/Wnt firefly luciferase reporter signal” value in assay [4] and in assay [5] were 1.14 ± 0.099 and 1.15 ± 0.078, respectively.

Take `Cc1ccc(C(=O)Nc2ccc(S(=O)(=O)O)c3cc(S(=O)(=O)O)cc(S(=O)(=O)O)c23)cc1NC(=O)c1cccc(NC(=O)Nc2cccc(C(=O)Nc3cc(C(=O)Nc4ccc(S(=O)(=O)O)c5cc(S(=O)(=O)O)cc(S(=O)(=O)O)c45)ccc3C)c2)c1`: the cell viability in assay [1] is 1.02 ± 0.068; in assay [2] it was 0.929 ± 0.13; in assay [3] it was 1.04 ± 0.035. For the same molecule, the “TCF/Wnt firefly luciferase reporter signal” value in assay [4] was 0.936 ± 0.018; in assay [5] it was 0.954 ± 0.11.

`COc1ccc2oc3ccccc3c(=O)c2c1`: the results for the cell viability in assay [1], in assay [2] and in assay [3] were 1.075 ± 0.0071, 1.05 ± 0.078 and 1.09 ± 0.05, respectively. The “TCF/Wnt firefly luciferase reporter signal” value came out at 1.15 ± 0.13 in assay [4] and 1.1 ± 0.078 in assay [5].

Turning to `COc1ccc2cc([C@H](C)C(=O)O)ccc2c1`, the cell viability was found to be 1.02 ± 0.039 in assay [1], 0.981 ± 0.083 in assay [2] and 1.045 ± 0.0071 in assay [3]. Besides, the “TCF/Wnt firefly luciferase reporter signal” value turned out to be 0.969 ± 0.13 in assay [4] and 0.941 ± 0.065 in assay [5].

As for `O=c1cc(-c2ccccc2)oc2cc(O)c(O)c(O)c12`, the cell viability was 1.08 ± 0.021 in assay [1], 1.06 ± 0.042 in assay [2] and 1.12 ± 0.035 in assay [3]. The “TCF/Wnt firefly luciferase reporter signal” value is 0.927 ± 0.073 in assay [4] and 1.02 ± 0.037 in assay [5].

Consider `O=c1[nH]cnc2c1ncn2[C@@H]1O[C@H](CO)[C@@H](O)[C@H]1O`, for which the cell viability in assay [1] was 1.09 ± 0.085; in assay [2], 1.05; in assay [3], 0.976 ± 0.028. In addition, the entries for the “TCF/Wnt firefly luciferase reporter signal” value in assay [4] and in assay [5] were 0.975 ± 0.093 and 0.969 ± 0.1, respectively.

In the case of `O=c1cc[nH]c(=S)[nH]1`, the cell viability in assay [1] stood at 1.03 ± 0.073; in assay [2] it was 1.04 ± 0.061; in assay [3], 0.956 ± 0.076. For the same molecule, the “TCF/Wnt firefly luciferase reporter signal” value came out at 1.03 ± 0.014 in assay [4] and 1.02 ± 0.028 in assay [5].

Consider `O=C(CC(=O)c1ccccc1)c1ccccc1`, for which the cell viability in assay [1] turned out to be 0.972 ± 0.069; in assay [2], 0.82 ± 0.026; in assay [3], 1.03. For the same molecule, the “TCF/Wnt firefly luciferase reporter signal” value in assay [4] came out at 1.15 ± 0.021; in assay [5], 1.17 ± 0.057.

As to `CC(C)C1NC(=O)C2CCCN2C1=O` (single isomer, unassigned; isomere) [Cyclo(prolylvalyl) (Isomere)], the cell viability is 1 ± 0.023 in assay [1], 0.992 ± 0.054 in assay [2] and 0.958 ± 0.06 in assay [3]. For the same molecule, the “TCF/Wnt firefly luciferase reporter signal” value in assay [4] stood at 0.939 ± 0.067; in assay [5], 0.944 ± 0.11.

For the molecule `CC(=O)N[C@@H](Cc1c[nH]c2ccccc12)C(N)=O`, the cell viability in assay [1] came out at 1.07 ± 0.11; in assay [2] it was 0.831 ± 0.1; in assay [3], 1.07 ± 0.028. Also, the “TCF/Wnt firefly luciferase reporter signal” value in assay [4] worked out at 1.04 ± 0.18; in assay [5] it was 0.891 ± 0.061.

For the origin of these results see the supplement of paper PMC6522484.
